# Laboratory results from PubChem BioAssay (NCI).
# Compounds without any hit were thinned out: in the full panel of roughly 79,000, 15% have a hit. A number with no mark means an inactive call. Activity calls are given as the source filed them. Cut-off read from the data, not from the text of the source: active = growth inhibition above about 70%; inactive = the rest.
# Columns and labels:
# [1] = NCI Yeast Anticancer Drug Screen. Data for the rad52 strain (AID 147);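 note: 0% = growth of vehicle-treated control cultures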; conditions: S. cerevisiae rad52 mutant growth inhibition, active compounds read high
# Summary of the method: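 Screen used a yeast mutant impaired in DNA repair. After compound exposure, growth was measured. Values reflect inhibition compared with vehicle-treated cells.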
# [2] = NCI Yeast Anticancer Drug Screen. Data for the wt1 strain (AID 149);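 note: 0% = growth of vehicle-treated wt1 cultures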; conditions: S. cerevisiae wt1 strain (SPY 50644) growth inhibition, active compounds read high
# Summary of the method: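 wt1 yeast, compound-treated; % growth inhibition vs vehicle control.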
# [3] = NCI Yeast Anticancer Drug Screen. Data for the rad50EPP+ strain (AID 151);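 note: 0% = growth of vehicle-treated control cultures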; conditions: S. cerevisiae rad50 mutant strain, active compounds read high
# Summary of the method: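 Exposing the rad50EPP+ strain to each compound, growth was compared with vehicle-only cultures to give inhibition.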
# [4] = NCI Yeast Anticancer Drug Screen. Data for the rad50 strain (AID 155);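 note: 0% = growth of vehicle-only cultures of the same strain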; conditions: S. cerevisiae rad50 strain growth inhibition, active compounds read high
# Summary of the method: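 Genetically altered yeast (DNA repair pathway); compound treatment; growth inhibition vs vehicle ctrl.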
# [5] = NCI Yeast Anticancer Drug Screen. Data for the mec2-1 strain (AID 157); conditions: S. cerevisiae mec2-1 strain, active compounds read high
# Summary of the method: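 Readout is yeast growth inhibition, normalised to vehicle-treated controls, in the mec2-1 strain exposed to compound.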
# [6] = NCI Yeast Anticancer Drug Screen. Data for the rad14 strain (AID 159);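 note: 0% = growth of vehicle-treated control cultures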; conditions: S. cerevisiae rad14 strain growth inhibition, active compounds read high
# Summary of the method: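 Test compounds were applied to a repair-deficient yeast strain. Its growth was then compared with that of cultures given vehicle alone, and inhibition was expressed relative to those controls.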
# [7] = NCI Yeast Anticancer Drug Screen. Data for the CLN2oe strain (AID 163);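 note: 0% = growth of vehicle-only control cultures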; conditions: S. cerevisiae CLN2oe strain, active compounds read high
# Summary of the method: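 Values reflect how much compound exposure reduced yeast growth, referenced to vehicle-exposed cells. Assay organism is a strain with a defined genetic change affecting cell-cycle control.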
# [8] = NCI Yeast Anticancer Drug Screen. Data for the cln2 rad14 strain (AID 165);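 note: 0% = growth equal to vehicle treated cultures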; conditions: S. cerevisiae cln2 rad14 strain, active compounds read high
# Summary of the method: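 Relative to vehicle controls, growth inhibition of compound-treated cln2 rad14 yeast was recorded.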
# [9] = NCI Yeast Anticancer Drug Screen. Data for the bub3 strain (AID 167); conditions: S. cerevisiae bub3 mutant strain, active compounds read high
# Summary of the method: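 Yeast carrying a defined mutation is treated with each compound, and growth is compared with that of vehicle-exposed cells to give inhibition.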
# [10] = NCI Yeast Anticancer Drug Screen. Data for the wt2 strain (AID 169);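 note: 0% = growth of vehicle-treated yeast cultures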; conditions: S. cerevisiae wt2 strain growth inhibition, active compounds read high
# Summary of the method: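 Values express reduction in yeast growth under compound treatment, referenced to vehicle-treated cells.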
# [11] = NCI Yeast Anticancer Drug Screen. Data for the mlh1 strain (AID 171);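 note: 0% = growth of vehicle-treated control cultures of the same strain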; conditions: S. cerevisiae mlh1 strain growth inhibition, active compounds read high
# Summary of the method: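 Steps: expose the defined-mutant yeast strain to compound; expose a parallel culture to vehicle; measure growth; express compound effect as inhibition relative to the vehicle culture.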
# [12] = NCI Yeast Anticancer Drug Screen. Data for the sgs1 strain (AID 173);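 note: 0% = growth of vehicle-only control cultures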; conditions: S. cerevisiae sgs1 mutant, active compounds read high
# Summary of the method: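 Treat defined-mutant yeast with compound; measure growth; calculate inhibition relative to vehicle-treated cells.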
# [13] = NCI Yeast Anticancer Drug Screen. Data for the mlh1 rad18 strain (AID 175); conditions: S. cerevisiae mlh1 rad18 strain growth inhibition, active compounds read high
# Summary of the method: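 Test agents were incubated with a yeast strain of defined genotype (DNA damage repair defect). Inhibition of growth was derived by comparison with vehicle-exposed cultures.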
# [14] = NCI Yeast Anticancer Drug Screen. Data for the rad18 strain (AID 177); conditions: S. cerevisiae rad18 mutant growth inhibition, active compounds read high
# Summary of the method: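 A genetically defined yeast mutant impaired in DNA damage repair was treated with test compounds, then its growth was measured against cultures receiving vehicle alone.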
# [15] = at 5.0 µM (retest, dose inferred, filed as 0.5)
# [16] = at 50.0 µM (retest, dose inferred, filed as 5.0)
smiles,measurement,setting,value
Cc1cccc(/C=N\NC(=S)N2CCCCC2)n1,growth inhibition,[1]; at 1.2 µM,-17%
same,growth inhibition,[1]; at 3.7 µM,67%
same,growth inhibition,[1]; at 11.0 µM,97% (active)
same,growth inhibition,[1]; at 33.0 µM,98% (active)
same,growth inhibition,[1]; at 100.0 µM,97% (active)
same,growth inhibition,[2]; at 1.2 µM,-5%
same,growth inhibition,[2]; at 3.7 µM,92% (active)
same,growth inhibition,[2]; at 11.0 µM,99% (active)
same,growth inhibition,[2]; at 33.0 µM,99% (active)
same,growth inhibition,[2]; at 100.0 µM,99% (active)
same,growth inhibition,[3]; at 1.2 µM,-10%
same,growth inhibition,[3]; at 3.7 µM,-17%
same,growth inhibition,[3]; at 11.0 µM,86% (active)
same,growth inhibition,[3]; at 33.0 µM,97% (active)
same,growth inhibition,[3]; at 100.0 µM,97% (active)
same,growth inhibition,[4]; at 1.2 µM,19%
same,growth inhibition,[4]; at 3.7 µM,57%
same,growth inhibition,[4]; [15],98% (active)
same,growth inhibition,[4]; at 11.0 µM,97% (active)
same,growth inhibition,[4]; at 33.0 µM,97% (active)
same,growth inhibition,[4]; [16],100% (active)
same,growth inhibition,[4]; at 50.0 µM,88.8% (active)
same,growth inhibition,[4]; at 100.0 µM,98% (active)
same,growth inhibition,[5]; at 1.2 µM,-41%
same,growth inhibition,[5]; at 3.7 µM,93% (active)
same,growth inhibition,[5]; [15],97% (active)
same,growth inhibition,[5]; at 11.0 µM,98% (active)
same,growth inhibition,[5]; at 33.0 µM,99% (active)
same,growth inhibition,[5]; [16],100% (active)
same,growth inhibition,[5]; at 50.0 µM,93.2% (active)
same,growth inhibition,[5]; at 100.0 µM,98% (active)
same,growth inhibition,[6]; at 1.2 µM,-19%
same,growth inhibition,[6]; at 3.7 µM,90% (active)
same,growth inhibition,[6]; at 11.0 µM,98% (active)
same,growth inhibition,[6]; at 33.0 µM,98% (active)
same,growth inhibition,[6]; at 100.0 µM,98% (active)
same,growth inhibition,[7]; at 1.2 µM,8%
same,growth inhibition,[7]; at 3.7 µM,85% (active)
same,growth inhibition,[7]; at 11.0 µM,98% (active)
same,growth inhibition,[7]; at 33.0 µM,98% (active)
same,growth inhibition,[7]; at 100.0 µM,91% (active)
same,growth inhibition,[8]; [15],98% (active)
same,growth inhibition,[8]; [16],100% (active)
same,growth inhibition,[8]; at 50.0 µM,92.8% (active)
same,growth inhibition,[9]; at 1.2 µM,-2%
same,growth inhibition,[9]; at 3.7 µM,93% (active)
same,growth inhibition,[9]; [15],97% (active)
same,growth inhibition,[9]; at 11.0 µM,98% (active)
same,growth inhibition,[9]; at 33.0 µM,99% (active)
same,growth inhibition,[9]; [16],99% (active)
same,growth inhibition,[9]; at 50.0 µM,91.8% (active)
same,growth inhibition,[9]; at 100.0 µM,99% (active)
same,growth inhibition,[10]; at 1.2 µM,7%
same,growth inhibition,[10]; at 3.7 µM,92% (active)
same,growth inhibition,[10]; at 11.0 µM,99% (active)
same,growth inhibition,[10]; at 33.0 µM,99% (active)
same,growth inhibition,[10]; at 100.0 µM,95% (active)
same,growth inhibition,[11]; at 1.2 µM,-33%
same,growth inhibition,[11]; at 3.7 µM,63%
same,growth inhibition,[11]; at 11.0 µM,98% (active)
same,growth inhibition,[11]; at 33.0 µM,98% (active)
same,growth inhibition,[11]; at 100.0 µM,99% (active)
same,growth inhibition,[12]; at 1.2 µM,2%
same,growth inhibition,[12]; at 3.7 µM,93% (active)
same,growth inhibition,[12]; at 11.0 µM,98% (active)
same,growth inhibition,[12]; at 33.0 µM,99% (active)
same,growth inhibition,[12]; at 100.0 µM,98% (active)
same,growth inhibition,[13]; [15],98% (active)
same,growth inhibition,[13]; [16],99% (active)
same,growth inhibition,[13]; at 50.0 µM,88.7% (active)
same,growth inhibition,[14]; at 1.2 µM,-7%
same,growth inhibition,[14]; at 3.7 µM,92% (active)
same,growth inhibition,[14]; at 11.0 µM,97% (active)
same,growth inhibition,[14]; at 33.0 µM,98% (active)
same,growth inhibition,[14]; at 100.0 µM,98% (active)
